Nine compounds from PubChem BioAssay (NCATS) can be followed below.

The target of assay [1] is Glucocorticoid receptor (Homo sapiens) (UniProt P04150). The experiment in a line: GR-GFP Redistribution (AID 450;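 active = compounds whose dose series gives a full or clear partial fitted curve of increased nuclear translocation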; note: potency is the fitted concentration of half-maximal effect). The conditions noted are these: U2OS GR-GFP nuclear translocation, laser cytometry, 2 h.
For assay [2] the target is unchanged. Kind of assay: GR-EFC Redistribution (AID 451; calls by dose curve; note: potency is the fitted concentration of half-maximal effect). The conditions noted are these: CHO-K1 GR-EFC translocation, beta-gal luminescence, 2 h. In short, it runs like this:
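CHO-K1 cells stably expressing nuclear-localized β-gal enzyme acceptor and GR fused C-terminally to the enzyme donor fragment; ligand-driven nuclear translocation restores β-gal by complementation. Compounds titrated up to 46 uM final, 2 h at 37 °C; luminescence read.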

For assay [3], the target named is 3',5'-cyclic-AMP phosphodiesterase 4B (Homo sapiens) (UniProt Q07343). Kind of assay: qHTS Assay for Inhibitors of PDE-IV (AID 607; active = well fitted activation curve with a large enough effect in the main read-out, with a control signal flat, not every such curve was filed as active; note: % of control where 0% means no effect). The conditions noted are these: HEK293 ACTOne CNG channel cells, membrane potential fluorescence; series mostly up to 22.9 µM. The method, boiled down:
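The readout is membrane depolarisation from a cAMP-sensing CNG channel, detected with a potential dye at ex 535/em 590. Cells were HEK293-derived (endogenous PDE-IV) at 1000 cells/well, titrated up to 22.9 uM final.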

Assay [4] addresses Cytochrome P450 3A4 (Homo sapiens) (UniProt P08684). The experiment in a line: qHTS Assay for Activators of Cytochrome P450 3A4 (AID 885). Note: nearly all actives have a fitted effect of over 65% in size. The note with it: recombinant CYP3A4, Luciferin-PPXE luminescence, 60 min; series mostly up to 57.1 µM. In short, it runs like this:
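Steps: enzyme/substrate mix dispensed; compound added, 10 min RT; NADPH regeneration solution added, 60 min RT; luciferin detection buffer stops reaction; 20 min later luminescence measured.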

Assay [5] in a line: Primary qHTS for small molecule stabilizers of the endoplasmic reticulum resident proteome: Secreted ER Calcium Modulated Protein (SERCaMP) assay (AID 1508630). Note: % is set by controls: 0 for no effect and ±100 for the full control effect. The conditions noted are these: SH-SY5Y GLuc-SERCaMP (Gaussia luciferase released on ER calcium loss) secretion, thapsigargin, luminescence; series mostly up to 38.4 µM. The method, boiled down:
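GLuc-SERCaMP-expressing SH-SY5Y cells, pretreated 16 h with compound, are challenged with thapsigargin to empty ER calcium stores; after 4 h, coelenterazine is added directly to the medium and luminescence is imaged.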

Assay [6] concerns the target Rap guanine nucleotide exchange factor 3 (Homo sapiens) (UniProt O95398). The experiment in a line: Confirmatory qHTS for antagonist of cAMP-regulated guanine nucleotide exchange factor 3 (EPAC1) (AID 1645880).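 For activity, negative = inhibition: plate controls were DMSO only for no effect and full effect of the ATA control for full effect.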 Note: nearly all actives have a fitted effect of over 55% in size. Note: potency is the fitted concentration of half-maximal effect. The conditions noted are these: EPAC1 Rap1B-BODIPY-GDP exchange, fluorescence; series mostly up to 115 µM. The method, boiled down: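 Nucleotide exchange uses 100 nM EPAC1, 250 nM RAP1B-BODIPY-GDP and 50 uM GDP, with compounds in a concentration-titration series. After 5 min at room temperature, fluorescence (480 nm ex/540 nm em) is read every 5 min for 30 min. Data are normalized to control ATA and DMSO.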

The target is the same in assay [7]. Kind of assay: Confirmatory qHTS for agonist of cAMP-regulated guanine nucleotide exchange factor 3 (EPAC1) (AID 1645881).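 Note: EPAC1 catalysed release of BODIPY-GDP from Rap1B seen as fluorescence loss; 100% = effect of cAMP agonist control; nearly all actives have a fitted effect of over 75% in size.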 The note with it: EPAC1 Rap1B BODIPY-GDP exchange fluorescence; series mostly up to 154 µM.
The target in assay [8] is Rap guanine nucleotide exchange factor 4 (Homo sapiens) (UniProt Q8WZA2). Kind of assay: Confirmatory qHTS for agonist of cAMP-regulated guanine nucleotide exchange factor 4 (EPAC2) (AID 1645884).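 Note: nucleotide exchange releases bodipy-GDP from Rap1 and this lowers its fluorescence; % is set by controls: 0 for no effect and ±100 for the full control effect; nearly all actives have a fitted effect of over 65% in size.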 The note with it: EPAC2 GEF activity, Rap1B-BODIPY-GDP fluorescence; series mostly up to 154 µM.
Rap guanine nucleotide exchange factor 4 (Homo sapiens), sequence (Q8WZA2 whole entry, looked up): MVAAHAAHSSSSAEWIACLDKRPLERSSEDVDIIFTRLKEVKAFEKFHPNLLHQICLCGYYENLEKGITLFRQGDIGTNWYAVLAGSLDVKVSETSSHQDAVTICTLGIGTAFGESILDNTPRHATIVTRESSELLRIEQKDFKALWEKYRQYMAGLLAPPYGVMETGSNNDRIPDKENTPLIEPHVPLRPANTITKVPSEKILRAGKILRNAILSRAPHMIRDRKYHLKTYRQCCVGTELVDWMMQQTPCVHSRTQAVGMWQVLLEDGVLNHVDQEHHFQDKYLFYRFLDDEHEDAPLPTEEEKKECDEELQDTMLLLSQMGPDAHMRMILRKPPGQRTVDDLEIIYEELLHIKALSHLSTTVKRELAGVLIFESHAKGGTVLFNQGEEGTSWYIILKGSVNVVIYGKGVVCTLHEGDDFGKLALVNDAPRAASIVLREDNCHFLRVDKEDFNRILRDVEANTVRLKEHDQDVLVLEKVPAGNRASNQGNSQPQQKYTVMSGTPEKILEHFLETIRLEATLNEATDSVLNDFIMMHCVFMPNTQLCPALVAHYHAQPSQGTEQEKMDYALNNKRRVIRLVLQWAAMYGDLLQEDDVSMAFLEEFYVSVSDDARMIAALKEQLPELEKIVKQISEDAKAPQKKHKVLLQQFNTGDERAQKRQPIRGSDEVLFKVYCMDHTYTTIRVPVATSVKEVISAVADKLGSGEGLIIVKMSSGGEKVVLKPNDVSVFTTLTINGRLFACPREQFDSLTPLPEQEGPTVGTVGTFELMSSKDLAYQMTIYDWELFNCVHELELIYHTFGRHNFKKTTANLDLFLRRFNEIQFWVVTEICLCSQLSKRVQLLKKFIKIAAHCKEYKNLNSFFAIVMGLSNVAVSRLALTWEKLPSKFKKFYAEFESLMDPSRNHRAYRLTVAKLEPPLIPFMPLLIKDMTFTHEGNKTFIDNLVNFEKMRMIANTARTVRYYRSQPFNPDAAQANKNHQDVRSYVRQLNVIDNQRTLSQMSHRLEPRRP
The target of assay [9] is Lysosomal acid glucosylceramidase (Homo sapiens) (UniProt P04062). The experiment in a line: Glucocerebrosidase-p2 (AID 348; in the data active = potency below about 10 µM; note: potency is the fitted concentration of half-maximal effect). The conditions noted are these: purified GBA, blue fluorogenic substrate, 40 min. In short, it runs like this:
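Compounds titrated from 0.6 nM upwards against 0.2 nM enzyme in pH 5.9 citric acid/KH2PO4, taurocholate, tween-20; blue fluorogenic substrate 80 uM, 40 min room temperature, stopped and read Ex 365/Em 440 for AC50.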

In assay [10] the target is Cytochrome P450 1A2 (Homo sapiens) (UniProt P05177). The experiment in a line: p450-cyp1a2 (AID 410; calls by dose curve; note: potency is the fitted concentration of half-maximal effect;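 for activity change, negative = inhibition: -100% = full effect of reference inhibitor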). The conditions noted are these: recombinant CYP1A2, luciferin-ME demethylation, luminescence; series mostly up to 57 µM. The method, boiled down:
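Human CYP1A2 (20nM) demethylated Luciferin-ME at its Km (100uM) in 100mM KPO4. After 10 min compound preincubation, NADPH regeneration ran the reaction 60 min at room temperature. Luciferin was read by luminescence, normalized to 57 uM furafylline.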

Assay [11] deals with Mitogen-activated protein kinase 10 (Mus musculus) (UniProt Q61831). Kind of assay: JNK3 AlphaScreen Assay (AID 530; active = well fitted curve in either direction with a large enough effect, not every such curve was filed as active;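 note: kinase came from lysate of stimulated human HepG2 cells; signal reports phosphorylation of biotinylated GST-cJun 1-79 at Ser73 with 10 µM ATP; % is set by controls: 0 for no effect and ±100 for the full control effect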). The note with it: JNK3 lysate, c-Jun phosphorylation; series mostly up to 57.1 µM. The method, boiled down:
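JNK3 came from HepG2 lysates pre-activated with IL-1beta and TNF-alpha and phosphorylated biotinylated GST-cJun (1-79) at 10 uM ATP, pH 7.6, room temperature. Compounds were titrated. AlphaScreen signal used anti-phospho-cJun (Ser73) antibody.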

Assay [12] addresses Rap guanine nucleotide exchange factor 4 (Homo sapiens) (UniProt Q8WZA2). Kind of assay: Confirmatory qHTS for antagonist of cAMP-regulated guanine nucleotide exchange factor 4 (EPAC2) (AID 1645885). Note: % is set by controls: 0 for no effect and ±100 for the full control effect; nearly all actives have a fitted effect of over 25% in size. The note with it: EPAC2 Rap1B-BODIPY-GDP exchange fluorescence, biochemical; series mostly up to 114 µM.
Assay [13] is described as follows: AP1 Signaling Pathway (AID 357; active = well fitted curve in either direction with a large enough effect, not every such curve was filed as active;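 note: ME-180 reporter cells stimulated with EGF at its EC50 level; % is set by controls: 0 for no effect and ±100 for the full control effect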). The note with it: ME-180 AP-1-bla reporter, EGF-induced, beta-lactamase ratio, 5 h; at 7.69 µM (top of the series) unless noted. The method, boiled down:
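Modulation of EGF-driven AP-1 transcription was assessed with a beta-lactamase reporter in ME-180 cells. Compound and EC50 EGF were co-incubated 5 hours at 37 °C before 2.5-hour CCF4 loading at room temperature and dual-emission reading.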

A short description of assay [14]: NFAT Signaling Pathway (AID 444; active = well fitted curve in either direction with a large enough effect, not every such curve was filed as active;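 note: carbachol stimulus at about its EC50 of 1 µM final; % is set by controls: 0 for no effect and ±100 for the full control effect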). The conditions noted are these: Jurkat NFAT-bla M1, carbachol, beta-lactamase ratio, 5 h; at 7.69 µM (top of the series) unless noted. In short, it runs like this: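 Jurkat cells carrying an NFAT-driven β-lactamase reporter and co-transfected muscarinic M1 receptor were treated with compound plus carbachol (1 uM final, an EC50 level) for 5 h at 37 °C. CCF4 loading followed for 1 h at RT; 460/530 nm ratio gave %activity.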

Assay [15] can be described thus: Stat Signaling Pathway (AID 446; active = well fitted curve in either direction with a large enough effect, not every such curve was filed as active). The conditions noted are these: ME-180 SIE beta-lactamase reporter, IL-6 stimulated, 5 h; at 7.69 µM (top of the series) unless noted. The method, boiled down:
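Screening format detects activators and inhibitors alike: ME-180 SIE-bla cells stimulated at 40 pM IL-6 for 5 hrs with compound, then dual-emission beta-lactamase read at 405 nm excitation.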

Assay [16] deals with Dual specificity protein kinase CLK4 (Homo sapiens) (UniProt Q9HAZ1). Kind of assay: qHTS Assay for Inhibitors of CDC-like Kinase 4 (ADP-FP Assay) (AID 1795).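 Note: recombinant human CLK4 phosphorylating RS repeat peptide at 1 µM ATP; % is set by controls: 0 for no effect and ±100 for the full control effect; nearly all actives have a fitted effect of over 60% in size.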 The conditions noted are these: Transcreener ADP fluorescence polarization; series mostly up to 50 µM. The method, boiled down:
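Clk4 6.25 nM; RS peptide 100 uM; ATP 1 uM; 25 mM Tris pH 7.5, 10 mM MgCl2; 1 h reaction. ADP detected via antibody/orange tracer FP displacement; TG003 positive control.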

Assay [17] concerns the target Ubiquitin carboxyl-terminal hydrolase 1 (Homo sapiens) (UniProt O94782). Kind of assay: Inhibitors of USP1/UAF1: Pilot qHTS (AID 504865).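 Note: rhodamine fluorescence freed from ubiquitin-rhodamine substrate followed over time; top concentration of the series differs between compounds; % is set by controls: 0 for no effect and ±100 for the full control effect; nearly all actives have a fitted effect of over 35% in size.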 The note with it: purified USP1/UAF1, Ub-rhodamine cleavage fluorescence; series mostly up to 54.9 µM. The method, boiled down: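 In 50mM HEPES pH 7.8 containing 0.5mM EDTA, 1mM TCEP, 0.1 mg/ml BSA and 0.01% Tween-20, 1nM USP1/UAF1 is exposed to compound for 15 min, then Ub-Rho (150nM final) is added and fluorescence is read over time.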

Assay [18] deals with Cytochrome P450 3A4 (Homo sapiens) (UniProt P08684). Kind of assay: qHTS Assay for Inhibitors and Substrates of Cytochrome P450 3A4 (AID 884). Note: nearly all actives have a fitted effect of over 50% in size. Note: potency is the fitted concentration of half-maximal effect. The note with it: recombinant CYP3A4, Luciferin-PPXE luminescence; series mostly up to 57.1 µM. In short, it runs like this:
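20 nM human CYP3A4 with 25 uM Luciferin-PPXE (at KM) in 200 mM KPO4, preincubated 10 min with compound; NADPH regeneration started a 60 min RT reaction. Luciferin detected by luminescence, normalized to 57 uM ketoconazole as full inhibition.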

Unmarked numbers belong to inactive results. Records with an inconclusive call do not appear. Active and inactive are the calls of the source. Unless noted, calls come from the whole dose curve; as a rule, active = well fitted curve in the direction sought with a large enough effect; inconclusive = small, poorly fitted or top-dose-only effect, or another doubt; inactive = no such curve, though single readings can be large; an effect the other way counts as inactive or inconclusive. A value given as a limit tells only on which side of the number the result lay.

Rap guanine nucleotide exchange factor 3 (Homo sapiens), sequence (O95398 whole entry, looked up): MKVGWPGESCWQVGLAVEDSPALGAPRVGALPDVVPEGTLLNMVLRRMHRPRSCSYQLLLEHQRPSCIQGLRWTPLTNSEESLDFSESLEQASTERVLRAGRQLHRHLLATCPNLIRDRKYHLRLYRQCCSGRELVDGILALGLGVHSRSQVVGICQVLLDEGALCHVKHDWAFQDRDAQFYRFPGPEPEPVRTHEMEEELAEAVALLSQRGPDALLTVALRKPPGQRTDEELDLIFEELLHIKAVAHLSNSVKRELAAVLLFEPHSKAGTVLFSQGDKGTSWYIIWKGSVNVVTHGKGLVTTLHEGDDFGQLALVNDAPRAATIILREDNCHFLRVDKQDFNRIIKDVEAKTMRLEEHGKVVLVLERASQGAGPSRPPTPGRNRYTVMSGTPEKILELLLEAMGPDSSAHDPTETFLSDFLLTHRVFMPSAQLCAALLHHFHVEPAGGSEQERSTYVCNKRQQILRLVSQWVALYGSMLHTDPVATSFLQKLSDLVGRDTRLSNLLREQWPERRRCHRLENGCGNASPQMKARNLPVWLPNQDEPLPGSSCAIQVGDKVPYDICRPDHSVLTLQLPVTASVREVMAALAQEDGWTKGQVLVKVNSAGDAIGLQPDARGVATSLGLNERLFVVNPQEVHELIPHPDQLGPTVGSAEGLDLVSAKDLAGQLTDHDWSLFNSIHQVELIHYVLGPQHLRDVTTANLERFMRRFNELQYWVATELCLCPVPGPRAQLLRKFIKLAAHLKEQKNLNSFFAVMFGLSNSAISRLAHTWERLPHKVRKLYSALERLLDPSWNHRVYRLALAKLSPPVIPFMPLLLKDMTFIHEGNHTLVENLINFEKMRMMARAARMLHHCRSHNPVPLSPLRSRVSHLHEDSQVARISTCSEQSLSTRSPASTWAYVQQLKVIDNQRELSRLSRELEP
Lysosomal acid glucosylceramidase (Homo sapiens), sequence (P04062 whole entry, looked up): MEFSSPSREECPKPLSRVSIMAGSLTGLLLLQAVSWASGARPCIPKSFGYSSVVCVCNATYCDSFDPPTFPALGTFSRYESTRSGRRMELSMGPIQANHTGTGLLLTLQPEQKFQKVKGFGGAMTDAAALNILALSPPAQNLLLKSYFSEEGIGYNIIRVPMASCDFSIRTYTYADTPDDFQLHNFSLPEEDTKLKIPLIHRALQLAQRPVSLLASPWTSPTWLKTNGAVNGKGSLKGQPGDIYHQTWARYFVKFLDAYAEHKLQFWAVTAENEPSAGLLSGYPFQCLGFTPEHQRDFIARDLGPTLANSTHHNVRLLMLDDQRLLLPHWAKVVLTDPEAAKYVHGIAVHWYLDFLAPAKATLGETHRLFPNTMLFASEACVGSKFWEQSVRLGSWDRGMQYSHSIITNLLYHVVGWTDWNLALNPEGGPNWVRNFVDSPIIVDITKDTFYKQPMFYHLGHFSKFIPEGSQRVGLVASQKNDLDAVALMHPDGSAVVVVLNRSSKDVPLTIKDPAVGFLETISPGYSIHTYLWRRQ
Cytochrome P450 1A2 (Homo sapiens), sequence (P05177 whole entry, looked up): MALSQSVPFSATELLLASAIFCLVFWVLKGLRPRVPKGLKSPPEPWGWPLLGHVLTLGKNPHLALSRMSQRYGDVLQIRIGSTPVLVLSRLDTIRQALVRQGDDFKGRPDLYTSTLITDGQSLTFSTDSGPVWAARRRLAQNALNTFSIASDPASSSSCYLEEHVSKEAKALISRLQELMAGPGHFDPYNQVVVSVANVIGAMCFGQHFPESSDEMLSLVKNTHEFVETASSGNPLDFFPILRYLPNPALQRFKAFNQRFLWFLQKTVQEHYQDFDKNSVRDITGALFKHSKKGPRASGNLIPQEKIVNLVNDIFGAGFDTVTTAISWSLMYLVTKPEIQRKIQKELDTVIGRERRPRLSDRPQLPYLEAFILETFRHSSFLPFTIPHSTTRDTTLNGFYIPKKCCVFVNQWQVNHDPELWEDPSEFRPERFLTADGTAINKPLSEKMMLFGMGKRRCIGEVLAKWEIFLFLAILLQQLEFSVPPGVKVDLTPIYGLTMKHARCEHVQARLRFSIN
3',5'-cyclic-AMP phosphodiesterase 4B (Homo sapiens), sequence (Q07343 whole entry, looked up): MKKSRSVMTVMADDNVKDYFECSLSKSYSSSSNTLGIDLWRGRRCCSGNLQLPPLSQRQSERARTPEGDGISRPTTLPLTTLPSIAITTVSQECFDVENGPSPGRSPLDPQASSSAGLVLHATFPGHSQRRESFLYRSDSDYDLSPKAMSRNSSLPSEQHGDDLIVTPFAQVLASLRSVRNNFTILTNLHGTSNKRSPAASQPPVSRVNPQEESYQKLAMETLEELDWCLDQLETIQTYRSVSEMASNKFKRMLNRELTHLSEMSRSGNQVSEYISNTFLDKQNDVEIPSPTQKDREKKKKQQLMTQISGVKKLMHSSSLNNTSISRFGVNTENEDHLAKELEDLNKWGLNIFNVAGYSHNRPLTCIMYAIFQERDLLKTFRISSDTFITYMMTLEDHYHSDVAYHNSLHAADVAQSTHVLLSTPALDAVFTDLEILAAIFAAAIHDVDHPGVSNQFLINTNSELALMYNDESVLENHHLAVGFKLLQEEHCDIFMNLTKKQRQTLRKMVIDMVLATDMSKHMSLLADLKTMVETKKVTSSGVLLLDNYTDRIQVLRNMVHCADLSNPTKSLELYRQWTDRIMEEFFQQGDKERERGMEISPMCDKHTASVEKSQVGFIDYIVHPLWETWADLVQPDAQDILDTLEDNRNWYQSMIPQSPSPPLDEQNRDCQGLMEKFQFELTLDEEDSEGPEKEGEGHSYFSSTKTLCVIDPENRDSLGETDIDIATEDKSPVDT
Cytochrome P450 3A4 (Homo sapiens), sequence (P08684 whole entry, looked up): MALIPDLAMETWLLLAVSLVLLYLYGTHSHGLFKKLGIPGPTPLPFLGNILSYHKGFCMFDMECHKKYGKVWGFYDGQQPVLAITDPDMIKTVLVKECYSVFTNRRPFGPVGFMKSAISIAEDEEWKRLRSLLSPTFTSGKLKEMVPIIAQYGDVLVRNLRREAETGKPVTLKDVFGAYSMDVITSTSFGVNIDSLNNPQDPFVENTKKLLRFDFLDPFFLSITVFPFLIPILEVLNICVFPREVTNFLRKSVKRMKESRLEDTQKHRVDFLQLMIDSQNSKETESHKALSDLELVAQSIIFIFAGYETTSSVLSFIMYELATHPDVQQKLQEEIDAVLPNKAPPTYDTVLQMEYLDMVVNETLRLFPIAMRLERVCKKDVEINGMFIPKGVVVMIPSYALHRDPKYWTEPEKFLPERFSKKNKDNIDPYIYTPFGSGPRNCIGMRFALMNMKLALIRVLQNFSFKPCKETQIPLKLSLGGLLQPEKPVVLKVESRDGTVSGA
Glucocorticoid receptor (Homo sapiens), sequence (P04150 whole entry, looked up): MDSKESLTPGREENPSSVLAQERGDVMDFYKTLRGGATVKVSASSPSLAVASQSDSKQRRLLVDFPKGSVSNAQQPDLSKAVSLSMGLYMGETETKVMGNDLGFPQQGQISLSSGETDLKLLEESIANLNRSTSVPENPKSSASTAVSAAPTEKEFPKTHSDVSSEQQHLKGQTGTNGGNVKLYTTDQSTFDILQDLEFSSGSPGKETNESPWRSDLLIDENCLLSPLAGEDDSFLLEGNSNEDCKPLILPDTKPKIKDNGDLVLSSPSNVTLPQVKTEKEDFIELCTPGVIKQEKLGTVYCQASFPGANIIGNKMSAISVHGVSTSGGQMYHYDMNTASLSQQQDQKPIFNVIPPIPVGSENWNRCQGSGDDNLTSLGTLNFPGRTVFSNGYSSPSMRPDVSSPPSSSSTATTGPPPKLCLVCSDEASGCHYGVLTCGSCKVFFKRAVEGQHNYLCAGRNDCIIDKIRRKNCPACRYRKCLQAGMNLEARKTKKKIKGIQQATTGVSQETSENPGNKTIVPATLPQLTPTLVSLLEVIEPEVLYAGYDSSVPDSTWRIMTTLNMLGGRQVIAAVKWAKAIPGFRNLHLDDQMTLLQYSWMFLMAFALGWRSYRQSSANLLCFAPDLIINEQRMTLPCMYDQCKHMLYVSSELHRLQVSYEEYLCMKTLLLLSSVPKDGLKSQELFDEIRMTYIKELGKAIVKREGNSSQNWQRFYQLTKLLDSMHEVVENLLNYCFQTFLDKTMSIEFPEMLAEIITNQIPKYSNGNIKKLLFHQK

As to `N#C/C(=C\c1ccc(O)c(O)c1)C(=O)OCCc1cccs1`, the Potency in assay [1] is greater than 46 µM; in [2], greater than 46 µM; in [6] it was 12.5 µM (active). The Potency entry in [3], in assay [4], in assay [7] and in assay [8] was “inactive” in each case. In addition, the result in assay [5] was inactive.

As to `O=c1c(-c2cc(F)cc(F)c2)nc2cnc(N3CCOCC3)nc2n1-c1ccccc1`, the Potency was greater than 11.4 µM in [9], 5.01 µM (active) in assay [10], greater than 9.22 µM in assay [1] and greater than 46 µM in assay [2]. Also, the Potency entry in assay [11], in assay [3], in [6] and in [12] was “inactive” in each case. The result in assay [5] was inactive.

In the case of `O=c1c(-c2cccs2)nc2cnc(N3CCOCC3)nc2n1CCc1ccccc1`, the Potency in [9] is greater than 11.4 µM; in assay [1] it was greater than 9.22 µM; in assay [2], greater than 46 µM. Besides, the activity change, negative = inhibition in assay [13] is 13.2%; in [14], 19.8%. In assay [15], the activity, negative = inhibition was 18.4%. The Potency result in [4], in [16], in assay [17], in [6] and in assay [12] was “inactive” each time. In [5], the result was inactive.

Consider `COC(=O)N1CCC2(CC1)CCN(c1cccc(-c3ccccc3)c1)CC2`, for which the Potency in [9] was greater than 11.4 µM; in [2], greater than 46 µM. Also, the activity change, negative = inhibition in assay [13] is -18.3%. Also, the Potency entry in assay [10], in assay [11], in assay [3], in assay [18], in [6] and in [7] was “inactive” throughout. Further, the Potency result in assay [8] was “inactive”. In assay [15], the activity, negative = inhibition was 13%. In addition, the outcome in assay [5] was inactive.

Take `COCCn1c(=O)c(-c2cccs2)nc2cnc(Nc3ccccc3)nc21`: the Potency in assay [9] is greater than 11.4 µM. Further, in assay [13], the activity change, negative = inhibition was 5.47%. The activity, negative = inhibition in [15] was 14.8%. Moreover, the Potency entry in assay [11], in [6], in assay [7] and in assay [12] was “inactive” throughout. Also, the result in assay [5] was inactive.

As to `COCCn1c(=O)c(-c2cc(F)cc(F)c2)nc2cnc(Nc3cccc(OC)c3)nc21`, the Potency in [9] was greater than 11.4 µM; in [10], 2.51 µM (active); in [1], greater than 9.22 µM; in assay [2], greater than 46 µM; in [18], 7.94 µM (active). In addition, the activity change, negative = inhibition in assay [13] was -16%; in assay [14] it was -16.5%. Besides, the activity, negative = inhibition in assay [15] was -3.85%. The Potency entry in assay [11], in assay [3], in [4], in assay [6], in assay [7] and in assay [12] was “inactive” each time. Besides, in assay [5], the result was inactive.

Consider `O=c1c(-c2ccc(F)c(F)c2)nc2cncnc2n1Cc1ccccc1Cl`, for which the Potency in [9] was greater than 11.4 µM; in assay [10], 5.01 µM (active); in assay [1], greater than 9.22 µM; in assay [2], greater than 46 µM. For the same compound, the activity change, negative = inhibition in assay [13] was 4.57%. Further, the activity, negative = inhibition in [15] was 9.03%. In addition, the Potency entry in [11], in [4], in assay [6], in assay [7] and in [8] was “inactive” throughout. In addition, the outcome in [5] was inactive.

As to `COc1cccc(Nc2ncc3nc(-c4cc(F)cc(F)c4)c(=O)n(C4CC4)c3n2)c1`, the Potency in [9] was greater than 11.4 µM; in assay [10], 6.31 µM (active); in assay [1] it was greater than 9.22 µM. Also, the figures for the activity change, negative = inhibition in assay [13] and in assay [14] were -13.3% and -29.9%, respectively. In addition, the activity, negative = inhibition in assay [15] was -7.32%. Also, the Potency result in [11], in assay [3], in [6], in assay [7], in assay [8] and in [12] was “inactive” each time. The result in assay [5] was inactive.

For `COc1ccccc1CNc1nc(-c2cccc(C#N)c2)nc2ccccc12`, the Potency in assay [9] was greater than 11.4 µM; in assay [10], 1.26 µM (active); in assay [1] it was greater than 46 µM. For the same compound, the activity, negative = inhibition in [15] is -22%. Further, the Potency entry in assay [11], in assay [4], in assay [16], in assay [6], in [7] and in assay [12] was “inactive” throughout. Moreover, the result in [5] was inactive.
